Assay results from PubChem BioAssay (NCI).
This is part of a sample that, as a whole, favours compounds with a hit. Of some 83,000 tested, about 20% had one in any assay.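 Activity criterion: percent growth below 10, measured after cells in 96-well plates were exposed to a single compound concentration for 48 hours.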 Unmarked numbers belong to inactive results. Activity calls are given as the source filed them.

How the values were obtained:
Experiment in all cases: NCI-60 one-dose screen, 48 h (100 = growth as untreated, 0 = no growth, -100 = all killed)
Conditions in all cases: 10 µM unless noted
HCT-15 colon = test system: HCT-15 colon
HT29 colon = test system: HT29 colon
SNB-75 CNS = test system: SNB-75 CNS
SNB-19 CNS = test system: SNB-19 CNS
U251 CNS = test system: U251 CNS
PC-3 prostate = test system: PC-3 prostate
SK-MEL-5 melanoma = test system: SK-MEL-5 melanoma
UACC-62 melanoma = test system: UACC-62 melanoma
LOX IMVI melanoma = test system: LOX IMVI melanoma
SK-MEL-28 melanoma = test system: SK-MEL-28 melanoma
SK-MEL-2 melanoma = test system: SK-MEL-2 melanoma
SN12C renal = test system: SN12C renal
UO-31 renal = test system: UO-31 renal
TK-10 renal = test system: TK-10 renal
ACHN renal = test system: ACHN renal
A498 renal = test system: A498 renal
CCRF-CEM leukemia = test system: CCRF-CEM leukemia
MOLT-4 leukemia = test system: MOLT-4 leukemia
EKVX NSCLC = test system: EKVX NSCLC
CAKI-1 renal = test system: CAKI-1 renal

Compound | growth (HCT-15 colon) | growth (HT29 colon) | growth (SNB-75 CNS) | growth (SNB-19 CNS) | growth (U251 CNS) | growth (PC-3 prostate) | growth (SK-MEL-5 melanoma) | growth (UACC-62 melanoma) | growth (LOX IMVI melanoma) | growth (SK-MEL-28 melanoma) | growth (SK-MEL-2 melanoma) | growth (SN12C renal) | growth (UO-31 renal) | growth (TK-10 renal) | growth (ACHN renal) | growth (A498 renal) | growth (CCRF-CEM leukemia) | growth (MOLT-4 leukemia) | growth (EKVX NSCLC) | growth (CAKI-1 renal)
CCOc1ccc(NC2=C(Cl)C(=O)c3nc(C)ccc3C2=O)cc1 | -83.2% (active) | 15.9% | 96.5% | 44.7% | 15.6% | 10.4% | -98.6% (active) | -43.3% (active) | -76.4% (active) | 8.93% (active) | -49.8% (active) | -57.3% (active) | -65% (active) | 121% | -98.4% (active) | 101% | 0.626% (active) | -46.7% (active) |  | 
NC/C(=C/F)COc1ccc2nc(NCc3cccnc3)oc2c1 | 109% | 112% | 63.1% | 105% | 105% | 104% | 99.5% | 101% | 98% | 110% |  | 86.3% | 62.1% | 74.7% | 100% | 50.5% | 99.9% | 106% | 68.5% | 69.8%
CC1=N[C@@H]2CN(C(=O)OC(C)(C)C)C[C@@H]2n2c1cc1ccccc1c2=O | 104% | 106% | 91.7% | 105% | 106% | 92% | 99.1% | 97.9% | 98.2% | 115% |  | 97.1% | 74.9% | 123% | 92.6% | 114% | 105% | 106% | 103% | 80.2%
Cn1cc(-c2nnc(N)nc2-c2c[nH]c3ccc(F)cc23)c2cc(F)ccc21 | 62% | 73.8% | 100% | 75.8% | 70.6% | 72.2% | 96.8% | 73.8% | 65.4% | 94.4% |  | 81.3% | 57.1% | 121% | 47.7% | 86.3% | 39.4% | 23.5% | 89.1% | 76.4%
Cc1ccc(NC(=O)c2ccc(CN3CCN(C)CC3)cc2)cc1Oc1ccc(-c2[nH]nc3ncnc(N)c23)cc1 | 99.4% | 12.6% | 75.1% | 104% | 86.8% | 84.5% | 85.2% | 84.3% | 66.7% | 88.6% | 103% | 96.4% | 85.3% | 110% | 101% |  | 59.5% | 71.7% |  | 92.5%
